In the library only some 4% were active in any assay of this set; here they are far more common.
KKLEB tox: counter-screen for CF NF-kB inhibitors: cytotoxicity | activity change (cytotoxicity), % at 5 µM | KKLEB CF airway cells viability, ATPlite luminescence, overnight; stronger effect = lower value; cells stimulated with P. aeruginosa culture filtrate | actives 0.36% (n = 360,000) | AID 602141;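 active = corrected activity change at or below -50% at 5 µM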
HIF-2a block: blocks HIF-2a reporter activity. AID 624352. actives 0.72% (n = 360,000). 786-0 RCC cells HIF-2a reporter, luciferase luminescence, overnight. inhibition, % at 18.8 µM;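 active = inhibition of the luminescence signal of 40% or more relative to plate controls, in a single-dose primary screen at 18.75 µM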
Peg3 promoter: Peg3 promoter activity inhibition; actives 1.7% (n = 360,000); AID 588405; HeLa PEG-Prom luciferase reporter, luminescence, overnight; inhibition, % at 20 µM;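 active = inhibition of at least 50% at 20 µM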
TROY signal inh: blocks TROY-dependent signaling in reporter cells. AID 1347056. inhibition, % at 10 µM. actives 0.98% (n = 360,000). Q293 LMP1-TROYcd NF-kB luciferase reporter, 4 h;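 active = compounds whose plate-normalised and pattern-corrected inhibition of the luciferase reporter signal at the single screening dose is 50% or more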
TWEAK-Fn14 inh: TWEAK-Fn14 signaling inhibition; actives 2% (n = 360,000); inhibition, % at 10 µM; TWEAK-stimulated Fn14 reporter cells, luciferase luminescence, 8 h; AID 1159606; in the data active = inhibition above about 50%
CF NFkB block: inhibitors of cystic fibrosis induced NF-kB | KKLEB NF-kB-GFP reporter, PAF-induced, GFP fluorescence overnight | inhibition, % at 5 µM | actives 0.86% (n = 360,000);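 active = at least 50% inhibition at 5 µM, scaled per plate between neutral and stimulator controls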;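 note: PAF is a Pseudomonas aeruginosa culture filtrate used as stimulus; plate controls were PAF-stimulated DMSO wells for no effect and unstimulated DMSO wells for full effect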
* = called active by the depositor; nt = not tested or not shown.

SMILES	KKLEB tox	HIF-2a block	Peg3 promoter	TROY signal inh	TWEAK-Fn14 inh	CF NFkB block
CN1[C@@H]2CCC[C@H]1CC(=O)C2	4	-1	3	5	16	-4
C=CCCC1(CC(C)C)C(=O)NC(=S)NC1=O	0	10	-1	-2	13	16
COc1ccc(C(CNC(=O)Cc2ccc(Cl)c(Cl)c2)N2CCCCC2)cc1 (configuration not stated)	-6	19	6	-2	1	-5
CCCCOC1OCN(C2CCCCC2)CC1(C)C (configuration not stated)	5	15	12	-8	-16	-23
COc1ccc(C(c2nnnn2C2CCCC2)N2CCC3(CC2)C(=O)NCN3c2ccccc2)cc1 (configuration not stated)	-4	9	17	56*	-8	4
Cc1ccc(C(=O)C2CN3CCC2CC3)cc1 (configuration not stated)	16	9	33	nt	84*	-7
CCOC(=O)[C@]12Cc3cc(C)ccc3[C@H]1N(Cc1ccccc1)C(=O)c1cc(OC)ccc12	nt	23	nt	17	16	nt
O=C(NC1CCCCC1)N1Cc2ccccc2-n2nncc2C1	12	-1	-14	6	0	-24
O=c1[nH]c2ccccc2n1C1CCN(C(c2nnnn2Cc2ccccc2)C2CC2)CC1 (configuration not stated)	-79*	-25	76*	17	29	86*
Cc1ccc2c(c1)Oc1ccccc1N=C2	-6	2	7	-11	9	-15
CCn1c(O)c(C=Nc2ccc(S(N)(=O)=O)cc2)c(=O)[nH]c1=S	-4	13	1	52*	21	6
CCCCn1c(=O)c(C(=O)NCc2ccncc2)c(O)c2ccccc21	-5	24	9	23	56*	0
C=C1C(C)C2C(Cc3ccccc3)NC(=O)C23C(OC(C)=O)C=CC(C)(O)CC(C)CC=CC3C1O (configuration not stated)	-67*	10	-16	-32	-140	53*
COc1ccc(C(c2nnnn2Cc2ccccc2)N2CCC(n3c(=O)[nH]c4ccccc43)CC2)cc1 (configuration not stated)	-96*	-25	74*	6	40	85*
COc1ccc(-n2nnnc2C(c2cccs2)N2CCC3(CC2)C(=O)NCN3c2ccccc2)cc1 (configuration not stated)	-9	6	41	16	27	-9
O=C(c1ccc(Cl)cc1)C12CN3CN(CN(C3)C1)C2	9	7	-4	nt	63*	12
Cn1c(=O)c2c(nc(-c3ccc(N(CCCl)CCCl)cc3)n2C)n(C)c1=O	-17	7	28	15	31	-26
CC=CC(C)=CC(C)C(=O)CC(O)CC1CC(=O)NC(=O)C1 (configuration not stated)	-12	30	35	29	3	26
CC(C)C[C@H]1COc2cc(N3CCN(C)CC3)ccc2S(=O)(=O)N1	nt	2	nt	-7	27	nt
Clc1ccc2c(c1)C(OC1CN3CCC1CC3)c1ccccc1CS2 (configuration not stated)	-10	25	97*	-23	9	1
Fc1cccc(-c2ccc3c(c2)CN(c2cccc(Cl)c2)Cc2cnnn2-3)c1	-12	-18	-34	-8	-2	-10
CCCOC(=O)c1ccc(-[n+]2c(-c3ccccc3)cc(-c3ccccc3)cc2-c2ccccc2)cc1	-10	-9	48	24	62*	29
CC1=C2C(=O)C3C(CC=C4CC(O)CCC43C)C2CCC12OC1CC(C)CNC1C2C (configuration not stated)	-3	0	-6	3	97*	-5
COc1ccc(-n2nnnc2C(CCc2ccccc2)N2CCC3(CC2)C(=O)NCN3c2ccccc2)cc1 (configuration not stated)	-8	-44	50	14	25	33
CCCCn1nnnc1C(c1ccnc2ccccc12)N1CCC2(CC1)C(=O)NCN2c1ccccc1 (configuration not stated)	1	10	-8	10	8	-14
SMILES	KKLEB tox	HIF-2a block	Peg3 promoter	TROY signal inh	TWEAK-Fn14 inh	CF NFkB block
CC(C)(O)/C=C/C(=O)C(C)(O)C1C(O)CC2(C)C3CC=C4C(C=C(O)C(=O)C4(C)C)C3(C)C(=O)CC12C (configuration not stated)	-62*	91*	99*	70*	90*	86*
COC(=O)N1Cc2ccccc2-n2nncc2C1	-1	15	0	1	12	2
CC(=O)OC1CCC2(C)C(CC(=O)C3C2CCC2(C)C(OC(C)=O)CCC32)C1 (configuration not stated)	10	8	-4	12	-14	-31
O=C(/C=C/c1ccc2c(c1)OCO2)c1c(O)n(CCC2=CCCCC2)c(=O)[nH]c1=O	-3	19	21	19	51*	-22
Cc1cccc(C)c1-n1nnnc1C(c1cccs1)N1CCC(n2c(=O)[nH]c3ccccc32)CC1 (configuration not stated)	-8	9	29	34	32	0
COC(=O)C1=C(c2ccc(F)cc2OCc2ccccc2)C[C@@H]2CC[C@H]1N2C(=O)N1CCC(O)(c2ccc(Cl)cc2)CC1	-9	-6	-7	-2	56*	42
N#Cc1cn(C2OC(CO)C(O)C2O)c2ncnc(N)c12 (configuration not stated)	-34	31	96*	52*	72*	96*
O=C1NC(=O)C(=Cc2cn(CCOc3ccc4c(c3)OCO4)c3ccccc23)C(=O)N1	-19	13	64*	-9	1	-4
Cc1nc2ccccc2c(=O)n1-c1c(Cl)cccc1Cl	-5	8	29	-1	-3	1
Nc1ccc(CC(N)c2csc(Nc3ncccn3)n2)cc1 (configuration not stated)	-12	-134	-113	-6	-19	1
CC(=O)OC1CC(OC2C(O)CC(OC3C(O)CC(OC4CCC5(C)C(CCC6C5CC(O)C5(C)C(C7=CC(=O)OC7)CCC65O)C4)OC3C)OC2C)OC(C)C1OC1OC(CO)C(O)C(O)C1O (configuration not stated)	-48	87*	95*	36	78*	86*
Cc1cccc(C)c1-n1nnnc1C(CCc1ccccc1)N1CCC2(CC1)C(=O)NCN2c1ccccc1 (configuration not stated)	-16	13	3	67*	31	11
Cc1ccc(N2C(=O)NC(=O)/C(=C\C=C\c3ccco3)C2=O)cc1C	-38	76*	76*	10	14	80*
O=C(O)c1ccc(-[n+]2c(-c3ccccc3)cc(-c3ccccc3)cc2-c2ccccc2)cc1	-5	-7	-21	-6	6	22
